# Screen size: about 48,000 compounds; about 13,000 (27%) showed an effect of 50% or more. The list shows a part of the results.
# Tested on: Wolbachia pipientis
# Assay: Anti-Wolbachia Cell-Based Screen
# Format: functional
# Design: scale not given: in the data most compounds retested in dose-response had high values
# Details: 5 µM
row,SMILES,Percent Effect [%]
1,O=C(c1ccccc1C(F)(F)F)N1CC[C@@H](N2CCC(O)CC2)[C@H](O)C1,-4.117
2,CC(C)c1nc(C(=O)N2C[C@H]3CC[C@@H]2CN(C2CCOCC2)C3)cs1,-6.079
3,OC1(Cn2ccc3ncccc32)CCN(Cc2cc(F)cc(F)c2)CC1,107.3
4,CC(C)c1cc(N2CCC(NS(C)(=O)=O)CC2)n2nccc2n1,-0.6269
5,COCC(=O)N1CCCC1c1nc(C)c2c(n1)N(CC(C)C)C(=O)CC2 (configuration not stated),117
6,Cn1nc(C2CN(S(C)(=O)=O)C2)c2nccnc21,134.2
7,Cc1cccc2nc(CN3CCC(Cn4ccnn4)CC3)cc(=O)n12,-3.748
8,CCc1cnc(CNc2cccc3c2CCN(S(=O)(=O)CC)C3)o1,-1.845
9,CS(=O)(=O)NCc1cc(=O)n2c(n1)CN(Cc1ccco1)CCC2.O=C(O)C(F)(F)F,-0.8444
10,N#Cc1cccc(S(=O)(=O)N2CCCCC2CCN2CCCC2)c1 (configuration not stated),93.73
11,CC(Sc1nnc(C2CC2)n1CC(N)=O)c1ccc(Cl)cc1 (configuration not stated),0.3539
12,Cn1cccc1C(=O)N1CCC(c2nccn2Cc2ccncc2)CC1,14.15
13,Cc1nc2ccccc2nc1CN1CCCC1Cn1cncn1 (configuration not stated),-6.198
14,CC(=O)N1CCC(c2nc3ccc(-c4cccc(F)c4)cn3n2)CC1,114.3
15,CN(Cc1ccccc1)C1(C(=O)NC(C)(C)CO)Cc2ccccc2C1,8.937
16,CS(=O)(=O)NCCNC(=O)NC1(c2ccc(F)cc2)CCCC1,1.188
17,Cc1ncsc1-c1nnc(C2CCN(Cc3cccc(F)c3F)CC2)o1,117.8
18,COCC(=O)N1CCCCC1c1nc(C)c2c(n1)N(C1CC1)C(=O)CC2 (configuration not stated),63.67
19,COc1ccc(F)cc1S(=O)(=O)NCC(c1cccn1C)N(C)C (configuration not stated),-20.36
20,Cc1ccc(OCCCNC(=O)C(C)Sc2nncn2C)cc1 (configuration not stated),-12.11
21,CC(C)c1csc(C2CCCN(C(=O)c3ncccn3)C2)n1 (configuration not stated),1.009

row,SMILES,Percent Effect [%]
1,CC(C)N1CCC2(CCCN(Cc3ccc(F)cc3)C2=O)C1 (configuration not stated),-24.02
2,c1cncc(CCc2nc(C3CC3)nn2-c2ccc3c(c2)OCCO3)c1,-5.22
3,Cc1ccc(S(=O)(=O)N2CCOc3ccccc32)cc1C(N)=O,5.411
4,O=C(NC1CC1)C1CCCN(c2cc(-n3cncn3)ncn2)C1 (configuration not stated),-0.5146
5,CC(NCCCC#N)c1ccc(-c2ccncc2)cc1 (configuration not stated),-12.76
6,CCn1ncc2c1C(COC)CN(Cc1cnn(C)c1)C2 (configuration not stated),98.55
7,Cc1nc(C(=O)N(CC(=O)N(C)C)CC(F)(F)F)c2ccccn12,1.81
8,CC(C)Oc1ncc(C(=O)N2CCC(N(C)C)CC2)cc1Cl,-24.51
9,CC1=C(CCN2CCCC(O)C2)C(C)(C)CCC1 (configuration not stated),-3.829
10,Cc1nc(CCNC(=O)C2CC(=O)N(C(C)(C)C)C2)sc1Cl (configuration not stated),-46.08
11,CC(C)NC(=O)NCc1ccnc(N(C)C)n1,-10.55
12,Cc1[nH]ccc1C(=O)N1CCCC(c2ccc(C(=O)O)cc2)C1 (configuration not stated),104
13,Cn1cnc2c1CCN(Cc1nc(Cc3ccccc3)no1)C2,-6.335
14,O=C(NCN1CCc2ccccc2C1)c1cnccn1,-0.1611
15,CC(C)c1cc(C(=O)N2CCN(Cc3ccsc3)CC2)n[nH]1,8.435
16,CC(O)CN1CCN(C(=O)c2cnc(OC(C)C)c(Cl)c2)CC1 (configuration not stated),-53.57
17,CN1CCCN(c2nc(C3CCCC3)nc3c2cnn3C)CC1,2.389
18,c1ccc(N2CCC(c3ccncc3)CC2)cc1,167
19,Cc1cccc2[nH]c(C3CCN(C(=O)c4cnc[nH]c4=O)CC3)nc12,-11.79
20,CCc1[nH]ncc1C(=O)N1CCCN(Cc2cnn(C(C)C)c2)CC1,-9.524
21,Cc1cc(C(=O)N2CCC(Nc3cccnn3)CC2)no1,29.64

row,SMILES,Percent Effect [%]
1,CC(C)S(=O)(=O)NC(=O)c1cc(-c2cccc(Cl)c2)no1,-50.72
2,Cc1ccc(C(CNCc2cccnc2)N2CCOCC2)s1 (configuration not stated),5.338
3,CC(C)OCCCNC(=O)CS(=O)(=O)Cc1ccc(C(C)(C)C)cc1,103.7
4,COc1ccc(CCC2CCCN(CC(=O)O)C2)cc1 (configuration not stated),116.8
5,CC1c2ncc(CNC(=O)C3CC3)n2CCN1Cc1nccs1.O=C(O)C(F)(F)F (configuration not stated),120.4
6,COc1ccccc1C(C)CC(=O)N1CC[C@H](O)C1 (some centres not stated),18.86
7,Cc1ccc(-c2nn(-c3cccc(F)c3)cc2CN(C)CCO)o1,-10.45
8,COCC(=O)N1CCCCC1c1nc(CN(C)C(C)=O)cc(N(C)C)n1 (configuration not stated),103.1
9,Cc1n[nH]c(CN2CCN(CC3CC3)[C@@H]3CS(=O)(=O)C[C@@H]32)n1,6.272
10,O=C1CN(C(=O)C2CCCCC2)CC(O)CN1Cc1ccc(Cl)cc1 (configuration not stated),110.4
11,COc1c(F)cc(NC(=O)NCc2nncn2C2CC2)cc1F,-0.8393
12,CCN(Cc1nccn1C)C(=O)c1ccc(NCc2ccc(C)o2)nc1,12.06
13,Cc1nn(C)c(N(C)C)c1CNCc1ccccc1Cn1cncn1,3.483
14,Cc1ccc(C(=O)N2CCOC(c3ncc(CN(C)C)[nH]3)C2)cc1F (configuration not stated),86.38
15,CN(CCc1ccccn1)C(=O)c1cnn(-c2ccccc2F)c1N,110.9
16,Cc1cnc(CNC(=O)[C@@H]2CC[C@@H]3[C@@H](CCN3Cc3ccco3)O2)cn1,-4.994
17,CN1CCc2[nH]cnc2C12CCN(C(=O)c1noc3c1CCCC3)CC2,33.96
18,Cc1nc2cc(C(=O)N3CCCC(n4cncn4)C3)ccc2n1C (configuration not stated),-4.268
19,CCC1(C(=O)O)CCCN(C(=O)c2ccc(O)c(Cl)c2)C1 (configuration not stated),-6.141
20,CN(CC(=O)N1CCCC1)C(=O)c1ccccc1Nc1ccccc1,-0.554
